PubChem BioAssay AID652106 (National Center for Advancing Translational Sciences (NCATS), 2013)
The campaign covered roughly 370,000 compounds. About 500 (0.14%) were called active. Entries that show only a call come without a potency. Another 2% or so got no clear call; they are omitted. Calls come from the whole dose curve; as a rule, active = well fitted activation curve with a large enough effect; inconclusive = small, poorly fitted or top-dose-only effect; inactive = no such curve, though single readings can be large or run the other way. The full list was thinned out, with actives kept by preference.

Assay: qHTS of alpha-syn Inhibitors; note: nearly all actives have a fitted effect of over 65% in size
Settings: Yeast expressing alpha-synuclein, BacTiter-Glo, 24 h; Potency: growth rescue; series mostly up to 46.1 µM
Source text: The goal of this project is to identify new chemical probes capable of reversing the toxicity associated with the Parkinson disease-related protein, alpha-synuclein. Compounds will be selected on their ability to restore growth in yeast cells expressing toxic levels of alpha-synuclein. These compounds will provide a complementary approach to deciphering the tangled mechanisms of toxicity and protection that we have uncovered through genome-wide genetic screens and are beginning to uncover in a large-scale proteomics analysis with mass spectroscopy. To this end, a miniaturized assay was developed to be screened against the Molecular Libraries Small Molecule Repository (MLSMR) to discover alpha-synuclein inhibitors. Please note that in the set-up this yeast-based assay compounds that inhibit as alpha-syn, have a read-out as activators. NIH Chemical Genomics Center [NCGC] NIH Molecular Libraries Probe Centers Network [MLPCN] MLPCN Grant: NS060957 Assay Submitter (PI): Susan Lindquist, Whitehead Institute/MIT
Dispense 2.5 microL yeast galactose medium per 1536-well plate, pin compound, dispense 2.5 microL alpha-synuclein expressing yeast in galactose medium at OD600=0.02 (pregrown in raffinose medium to mid-log phase) per well, incubate for 24 hr at 30 deg C, and cell growth will be measured using 5 microL of Bactiter/Glo reagent to entire plate and read using Luminescence Protocol in ViewLux.
Potency is the fitted concentration of half-maximal effect.

Compound	Potency
Cc1ccc(-c2nc(=N)sn2Cc2ccccc2)cc1	inactive
OCC(O)C(O)C(O)C(O)C=Nc1ccc(/C=C/c2ccnc3ccccc23)cc1 (configuration not stated)	inactive
O=C(COc1ccccc1C(=O)Nc1ccccc1)Nc1cccc(F)c1	inactive
Cc1ccc2ccc3c(c2n1)NS(=O)(=O)c1ccccc1-3	inactive
Cc1ccc(C)c2sc(NC(=O)c3ccc(S(=O)(=O)N4CCCC4)cc3)nc12	inactive
CCN(CC)c1ccc(S(=O)(=O)N2CCOCC2)cc1NC(=O)CSc1cccc[n+]1[O-]	17.8 µM (active)
CCc1ccccc1NC(=O)/C(=C/c1ccccc1)c1ccccc1	inactive
COc1ccc(Cl)cc1C(=O)NNC(=S)NC(=O)/C=C/c1ccco1	3.55 µM (active)
O=C(Nc1ccc(Cl)cc1)c1cnn2c1NC(=C1CC1)C=C2C(F)F	inactive
CN1CC[C@H](c2c(O)cc(O)c3c(=O)cc(-c4ccccc4Cl)oc23)[C@H](O)C1	inactive
CN(C(=N)N)c1ccc(/C=C2\C=Cc3ccccc32)cc1	inactive
CCc1sc(C(=O)N2CCN(CC(=O)Nc3cccc(F)c3)CC2)cc1C	25.1 µM (active)
CCCCCCC1(C)NC(c2ccc3c(c2)OCO3)=CC(c2ccccc2O)N1 (configuration not stated)	inactive
COc1ccc(C)cc1NC(=O)C(=O)NCCc1sc(-c2cccc(C)c2)nc1C	inactive
Nc1ccc2nn(-c3ccc(Cl)cc3)nc2c1	inactive
Oc1ccc(N=Nc2nccs2)c(O)c1	2.24 µM (active)
O=S(=O)(c1cccc(C(F)(F)F)c1)N1CCN(c2nc(-c3cccs3)nc3ccccc23)CC1	inactive
CC(C)CC(COCc1ccc(Cl)cc1)N1CCN(C(=O)c2ccc(C(F)(F)F)cc2)CCC1=O (configuration not stated)	inactive
COc1cc(OC)c(/C=C/c2ccnc3ccccc23)c(OC)c1	inactive
CC(C)(C)OC(=O)N1CCC(c2c(C(=O)Nc3ccc4c(c3)OCO4)cnn2-c2ccccc2)CC1	inactive
CC1COc2ccccc2N1C(=O)c1ccc(F)cc1 (configuration not stated)	inactive
CCOC(=O)c1c(-c2ccc(OC)cc2)oc2ccc(OCc3ccc(C(=O)OC)cc3)cc12	inactive

Compound	Potency
Oc1ccc(Cl)cc1C1C=C(c2ccc3c(c2)OCO3)NC(c2c(F)cccc2Cl)N1 (configuration not stated)	inactive
Cc1ccc(C)c(N2CCN(C(=O)CCc3nc4ccccc4[nH]3)CC2)c1	15.8 µM (active)
COc1ccc(Cn2c(=O)[nH]c3cc(C(=O)N4CCN(C(=O)c5ccco5)CC4)ccc3c2=O)cc1	inactive
C(=Nc1ccc(/C=C/c2ccnc3ccccc23)cc1)Nc1ccc(/C=C/c2ccnc3ccccc23)cc1	inactive
COc1cc2nc(Cl)nc(NC3CC3)c2cc1OC	inactive
OC(CBr)C[n+]1cccc2cc(Br)ccc21 (configuration not stated)	inactive
Cc1cccc(Nc2nc(C)nc(N)c2S(=O)(=O)c2ccccc2)c1	inactive
Cc1ccc(C(CNC(=O)Nc2ccccc2)N2CCN(C)CC2)cc1 (configuration not stated)	inactive
CN(CCC#N)c1ccc(C=O)cc1	inactive
C(=Nc1ccc(/C=C/c2ccnc3ccccc23)cc1)c1cc2c3c(c1)CCCN3CCC2	inactive
CCC(C)NC(=O)c1cc(Cl)ccc1OC (configuration not stated)	inactive
O=C(COc1ccccc1)Nc1nonc1NC(=O)COc1ccccc1	inactive
COc1ccc(OC)c(NC(=O)C2CCCN(S(=O)(=O)c3ccc4c(c3)CCCC(=O)N4)C2)c1 (configuration not stated)	inactive
Cc1ccc(C=O)cc1Cl	inactive
COc1cc(OC)c(OC)cc1/C=C1\C=Cc2ccccc21	inactive
COc1ccc(CC(=O)Nc2nnc3n2CCS3)cc1OC	inactive
CC(=O)c1ccc[n+](C(C)CCC(C)[n+]2cccc(C(C)=O)c2)c1 (configuration not stated)	inactive
C/C(=N\NC(=O)c1cccc([N+](=O)[O-])c1)c1cccnc1	inactive
CCC(=O)Nc1cccc(-c2nc3cc(C)ccc3o2)c1	inactive
C=COC(=O)N1CCN(/[N+]([O-])=N/Oc2ccc([N+](=O)[O-])cc2[N+](=O)[O-])CC1	inactive
Oc1ccc(Cl)cc1C1C=C(c2ccc3c(c2)OCO3)NC(c2ccc(F)c(Br)c2)N1 (configuration not stated)	inactive
CC(C)CC(CO)N1CCN(C(=O)c2ccc(Cl)cc2Cl)CCC1=O (configuration not stated)	inactive

Compound	Potency
CCOC(=O)Cn1c(=O)n(C2CCCCC2)c2nc(-c3cccc(OC)c3)nc(C(N)=O)c21	inactive
CCC(C)N(c1ccc(/C=C/c2ccnc3ccccc23)cc1)C(C)CC (configuration not stated)	inactive
Nc1ncnc2c1c(I)cn2[C@@H]1C[C@H](N)[C@@H](O)[C@H]1O	inactive
CCCCC(CCCC)c1ccc(C=Nc2ccc(/C=C/c3ccnc4ccccc34)cc2)cc1	inactive
O=S(=O)(Nc1cccc2cccnc12)c1cccc2cccnc12	inactive
COc1ccc(S(=O)(=O)Nc2cccc3cccnc23)c(N)c1	22.4 µM (active)
O=C1c2ccccc2C(=O)N1c1ccc(S(=O)(=O)N2CCOCC2)c2ccccc12	inactive
O=[N+]([O-])c1ccc2c(c1)Nc1nc3ccccc3nc1N2	3.55 µM (active)
CC(C)c1cccc(C(C)C)c1Nc1cn[nH]c1	3.98 µM (active)
Oc1ccc(Br)cc1C1C=C(c2ccc3c(c2)OCO3)NC(c2ccc(Cl)cc2)N1 (configuration not stated)	inactive
CC1CCN(S(=O)(=O)c2ccc3c(c2)N(CC(=O)NCc2ccccc2Cl)C(=O)CO3)CC1	inactive
COc1cc2[nH]c(C)c(CCN3CCN(c4ccccc4)CC3)c2cc1OC	inactive
CN(C)c1ccc(/C=C2\C=Cc3ccccc32)cc1Br	inactive
CCCSc1nc2sc3c(c2c(=O)n1-c1cccc(Br)c1)CC(C)(C)OC3	inactive
O=C(CSc1ccccc1)Nc1cccc(S(=O)(=O)N2CCOCC2)c1	inactive
Cc1ccccc1NC(=O)Cn1c(=O)n(Cc2ccco2)c(=O)c2ccc(C(=O)NC3CCCC3)cc21	inactive
O=C1OCCN1C(=O)[C@H]1[C@H](c2ccccc2)C(c2ccc(F)cc2)=NN1c1ccccc1	inactive
CN(O)C(=S)c1ccccc1	3.55 µM (active)
O=C(NNC(=O)c1ccc(Cl)nc1)c1ccc(Br)cc1	inactive
Brc1cccc[n+]1Cc1cccc(C[n+]2ccccc2Br)c1	inactive
Cc1ccc(C)c(N2CCN(C(=O)Cn3ncn4cccc4c3=O)CC2)c1	inactive
COc1ccc(CNC(=O)CSc2nc3ccccc3nc2Cc2ccccc2)cc1	inactive

Compound	Potency
O=C(NC(=S)NC1CCS(=O)(=O)C1)c1cccc([N+](=O)[O-])c1 (configuration not stated)	inactive
C[N+]1(CC(=O)c2cccs2)CCOCC1	inactive
COc1cc2nc(N3CCCN(C)CC3)nc(NC3CC3)c2cc1OC	inactive
CC(C)(C(=O)NO)c1ccccc1	inactive
O=[N+]([O-])c1ccc(/C=C/c2ccc3cccnc3c2)cc1	inactive
CCCCOc1ccc(C(=O)NO)cc1	inactive
Cc1c(NS(=O)(=O)c2ccc(Cl)cc2)c(=O)n(-c2ccccc2)n1C	inactive
Cc1nn(-c2ccc(F)cc2)c(-n2cccc2)c1C(=O)N1CCN(c2ccccc2)CC1	inactive
CCOC(=O)c1c(NC(=O)c2ccc(S(=O)(=O)N3CCCC(C)C3)cc2)sc2c1CCN(C(C)C)C2 (configuration not stated)	inactive
CCC(CC)C(=O)N1CCc2cc(OC)c(OC)cc2C1COc1ccc(F)cc1 (configuration not stated)	inactive
O=C1COc2ccc(-c3csc(-c4ccc(Cl)cc4)n3)cc2N1	inactive
COc1cccc(C(=O)c2sc3nc(-c4ccccc4)cc(C(F)(F)F)c3c2N)c1	inactive
N#Cc1ccc[n+](CC(=O)c2ccc(O)c(O)c2)c1	inactive
COc1ccc(-c2nc(=N)sn2-c2ccccc2)cc1	inactive
COc1ccc(-c2c(C)c3ccc(O)c(CN4CCCC4)c3oc2=O)cc1OC	inactive
Cc1ccc(-n2c(SCC(=O)c3ccccc3)nc3c([nH]c4ccccc43)c2=O)cc1	inactive
O=C(Nc1ccc([N+](=O)[O-])cc1)c1cnn2c1NC(=C1CC1)C=C2C(F)F	inactive
CCN1CCN(C(=O)C2(NC(=O)Nc3cccc(F)c3)CCCCC2)CC1	inactive
O=C(CCS(=O)(=O)c1ccc2c(c1)NC(=O)CO2)Nc1cccc(C(F)(F)F)c1	inactive
O=C(O)c1c(Br)c(Br)c(Br)c(Br)c1C1c2ccc(O)cc2Oc2cc(O)ccc21	inactive
O=C(Nc1nnc(C2COc3ccccc3O2)o1)c1ccc(F)cc1 (configuration not stated)	17.8 µM (active)
CC1CC2C3CCC4=CC(=O)C=C[C@]4(C)[C@@]3(F)[C@@H](O)C[C@]2(C)[C@@]1(O)C(=O)CO (some centres not stated)	inactive

Compound	Potency
CC1(C)CCc2cc(S(=O)(=O)N3CCN(c4nc(-c5cccs5)nc5ccccc45)CC3)ccc2O1	inactive
Cc1c(CCO)sc[n+]1CC(=O)c1ccc2ccccc2c1	inactive
COc1ccc(Cl)cc1C(=O)NNC(=O)c1nc2nc(C)cc(C)n2n1	inactive
CN(N=O)c1ccc(C=C2c3ccccc3-c3ccccc32)cc1	inactive
O=C(Nc1cnccn1)c1cccnc1	inactive
COc1cc(C(O)c2nc(-c3cnn(C)c3)cs2)ccc1F (configuration not stated)	inactive
Nc1ccc(Oc2ccc(Cl)cc2)cc1	17.8 µM (active)
COCc1cccc(-c2csc(C(O)c3ccc(F)cc3)n2)c1 (configuration not stated)	inactive
CCOc1ccccc1NC(=O)c1cccnc1	inactive
O=C1CSC2(C(=O)N(Cc3ccccc3)c3ccccc32)N1c1cccc(F)c1 (configuration not stated)	inactive
CC(C)CC1C(=O)N(Cc2cn(CC3CCCCC3)nn2)CCS(=O)(=O)N1Cc1ccc(-c2ccc(Cl)cc2)cc1 (configuration not stated)	1.58 µM (active)
COc1ccc(N2CCN(S(=O)(=O)c3ccc(-c4coc(C)n4)cc3)CC2)cc1	inactive
CC1(C)CC(=O)c2cc(C(=O)NCc3ccccc3)c(=O)[nH]c2C1	inactive
Cc1ccc(C)c(NC(=S)NCC(c2cccnc2)N2CCOCC2)c1 (configuration not stated)	inactive
CCOC(=O)C(=Cc1ccccc1)C(=O)c1ccccc1	14.1 µM (active)
O=C1OCCN1C(=O)[C@H]1[C@H](c2ccc(Cl)cc2)C(c2cccc(Cl)c2)=NN1c1ccc(Br)cc1	inactive
O=C(c1ccco1)N(Cc1cccs1)c1ccc(O)cc1	inactive
COc1ccc(-c2[nH]ncc2CN(C)Cc2c(C)n[nH]c2C)c(OC)c1	inactive
CC(C)CC(=O)NC(=S)NNC(=O)c1cccc([N+](=O)[O-])c1	17.8 µM (active)
